# Test results as given in PubChem BioAssay.
# The source made the active and inactive calls.
# Assays:
# [1] = binders of probe aFSTL3 on microarray, primary screen, stem cell growth factor project, biochemical, small-molecule microarray, fluorescence 635/667 (AID 1064); conditions: higher = more signal;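 note: measures binding of the biotinylated anti-FSTL3 antibody to printed compounds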
# [2] = binders from COS7 lysate, DM2A8 probe, primary screen, torsin A project, cell lysate, small-molecule microarray, fluorescence 635/667 (AID 1065); conditions: higher = more signal, COS7 lysate expressing mutant human TOR1A
# [3] = binders of probe aFGF2 on microarray, primary screen, stem cell growth factor project, biochemical, small-molecule microarray, fluorescence 635/667 (AID 1067); conditions: higher = more signal;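 note: measures binding of biotinylated aFGF2 protein to printed compounds on slides; z-score merges feature fluorescence and signal-to-noise across triplicate slides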
# [4] = binders of probe aFGF10 on microarray, primary screen, stem cell growth factor project, biochemical, small-molecule microarray, fluorescence 635/667 (AID 1071); conditions: higher = more signal;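 note: score merges 667 nm spot intensity and signal to noise from triplicate slides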
# [5] = molecular target: Neurogenic locus notch homolog protein 2 (Homo sapiens) (UniProt Q04721); assay: Notch2 binders on small-molecule microarrays, primary screen, biochemical, small-molecule microarray, 635 nm fluorescence, stem cell growth factors (AID 1073); conditions: Notch2 binding, higher = more signal
# [6] = molecular target: Pro-neuregulin-1, membrane-bound isoform (Homo sapiens) (UniProt Q02297); assay: NRG1 binders on small-molecule microarrays, primary screen, psychiatric disease protein project, biochemical, small-molecule microarray, fluorescence 635/667 (AID 1075); conditions: NRG1 binding, 635 nm fluorescence, higher = more signal;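 note: score combines 667 nm spot fluorescence with signal to noise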
# [7] = test system: Neuregulin-1 EGF-like domain; assay: binders of neuregulin-1 EGF-like domain, primary screen, biochemical, small-molecule microarray, 635 nm fluorescence (AID 1081); conditions: small-molecule microarray binding, higher = more signal;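 note: binding of the protein to compounds printed on small-molecule microarray slides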
# [8] = FRG1 promoter luciferase signal modulators, primary screen, FRG1 inhibition for FSHD, cell-based, C2C12 myotubes, firefly/Renilla luciferase, luminescence (AID 1084); conditions: higher = more signal, called active from +8 up or from −8 down
# [9] = binders of probe aFST on microarray, primary screen, stem cell growth factor project, biochemical, small-molecule microarray, fluorescence 635/667 (AID 1086); conditions: higher = more signal;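 note: score merges 667 nm fluorescence with signal-to-noise of each printed compound spot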
# [10] = binders of probe aHhip on microarray, primary screen, stem cell growth factor project, biochemical, small-molecule microarray, fluorescence 635/667 (AID 1087); conditions: higher = more signal;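 note: score merges spot fluorescence at 667nm with spot signal to noise ratio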
# [11] = test system: PRMT1 (protein arginine N-methyltransferase 1); assay: PRMT1 binders on small-molecule microarrays, primary screen, biochemical, small-molecule microarray, 635 nm fluorescence (AID 1088); conditions: small-molecule microarray binding, higher = more signal;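 note: binding of Prmt1 protein to compounds spotted on small-molecule microarray slides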
# [12] = yeast growth modulation, basal conditions, primary screen, YJM789 clinical isolate, OD600, 24 h (AID 1089);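 note: growth of clinical yeast isolate S. cerevisiae YJM 789 seeded 1000 cells per well; test concentration not given here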; conditions: S. cerevisiae YJM789 growth, higher = more signal, called active from +8 up or from −8 down
# [13] = fission yeast growth modulation, primary screen, strain 972, OD600, 24 h, no modulator (AID 1090);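 note: basal condition with compound alone and no growth modifier present; test concentration not given here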; conditions: S. pombe 972 growth, higher = more signal, called active from +8 up or from −8 down
# [14] = S. cerevisiae growth modulation with rapamycin, primary screen, strain BY4716, OD600, 96 h (AID 1091); conditions: higher = more signal, called active from +8 up or from −8 down; note: test concentration not given here
# [15] = molecular target: Torsin-1A-interacting protein 2 (Homo sapiens) (UniProt Q8NFQ8); assay: LULL1 binders on small-molecule microarray, primary screen, cell lysate, human LULL1 lysate, 635/667 nm fluorescence (AID 1092); conditions: hLULL1 lysate binding, 635 nm fluorescence, higher = more signal;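 note: probe is lysate of COS7 cells overexpressing human LULL1; score merges per-feature 667 nm fluorescence with signal-to-noise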
# [16] = E. coli growth modulation, two-sided OD650, primary screen, E. coli filamentation project, strain DRC41, 24 h (AID 1093); conditions: OD650, 24 h, higher = more signal, called active from +8 up or from −8 down;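 note: MC1000 strain lacking acrAB efflux and sulA so SOS filamentation is blocked; test concentration not given here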
# [17] = small-molecule microarray binders of probe aLefty2, primary screen, biochemical, biotinylated probe, 635/667 nm fluorescence (AID 1094); conditions: higher = more signal;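 note: score merges spot fluorescence near 667 nm with spot signal-to-noise ratio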
# [18] = test system: Noggin (protein binding on small-molecule microarray); assay: Noggin binders on small-molecule microarray, primary screen, biochemical, 635/667 nm fluorescence (AID 1095); conditions: 635 nm fluorescence, higher = more signal;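 note: score merges 667 nm feature fluorescence with signal to noise over triplicate slides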
# [19] = molecular target: Neurogenic locus notch homolog protein 3 (Homo sapiens) (UniProt Q9UM47); assay: NOTCH3 binders on small-molecule microarray, primary screen, biochemical, 635/667 nm fluorescence (AID 1096); conditions: NOTCH3 binding, 635 nm fluorescence, higher = more signal
# [20] = small-molecule microarray binders of probe aEGFR, primary screen, biochemical, biotinylated probe, 635/667 nm fluorescence (AID 1097); conditions: higher = more signal;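 note: probe is a biotinylated anti-EGFR antibody binding compounds printed on slides; score combines fluorescence near 667 nm and signal to noise of each spot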
# Sequence of Neurogenic locus notch homolog protein 2 (Homo sapiens) (Q04721 whole entry, looked up, canonical isoform): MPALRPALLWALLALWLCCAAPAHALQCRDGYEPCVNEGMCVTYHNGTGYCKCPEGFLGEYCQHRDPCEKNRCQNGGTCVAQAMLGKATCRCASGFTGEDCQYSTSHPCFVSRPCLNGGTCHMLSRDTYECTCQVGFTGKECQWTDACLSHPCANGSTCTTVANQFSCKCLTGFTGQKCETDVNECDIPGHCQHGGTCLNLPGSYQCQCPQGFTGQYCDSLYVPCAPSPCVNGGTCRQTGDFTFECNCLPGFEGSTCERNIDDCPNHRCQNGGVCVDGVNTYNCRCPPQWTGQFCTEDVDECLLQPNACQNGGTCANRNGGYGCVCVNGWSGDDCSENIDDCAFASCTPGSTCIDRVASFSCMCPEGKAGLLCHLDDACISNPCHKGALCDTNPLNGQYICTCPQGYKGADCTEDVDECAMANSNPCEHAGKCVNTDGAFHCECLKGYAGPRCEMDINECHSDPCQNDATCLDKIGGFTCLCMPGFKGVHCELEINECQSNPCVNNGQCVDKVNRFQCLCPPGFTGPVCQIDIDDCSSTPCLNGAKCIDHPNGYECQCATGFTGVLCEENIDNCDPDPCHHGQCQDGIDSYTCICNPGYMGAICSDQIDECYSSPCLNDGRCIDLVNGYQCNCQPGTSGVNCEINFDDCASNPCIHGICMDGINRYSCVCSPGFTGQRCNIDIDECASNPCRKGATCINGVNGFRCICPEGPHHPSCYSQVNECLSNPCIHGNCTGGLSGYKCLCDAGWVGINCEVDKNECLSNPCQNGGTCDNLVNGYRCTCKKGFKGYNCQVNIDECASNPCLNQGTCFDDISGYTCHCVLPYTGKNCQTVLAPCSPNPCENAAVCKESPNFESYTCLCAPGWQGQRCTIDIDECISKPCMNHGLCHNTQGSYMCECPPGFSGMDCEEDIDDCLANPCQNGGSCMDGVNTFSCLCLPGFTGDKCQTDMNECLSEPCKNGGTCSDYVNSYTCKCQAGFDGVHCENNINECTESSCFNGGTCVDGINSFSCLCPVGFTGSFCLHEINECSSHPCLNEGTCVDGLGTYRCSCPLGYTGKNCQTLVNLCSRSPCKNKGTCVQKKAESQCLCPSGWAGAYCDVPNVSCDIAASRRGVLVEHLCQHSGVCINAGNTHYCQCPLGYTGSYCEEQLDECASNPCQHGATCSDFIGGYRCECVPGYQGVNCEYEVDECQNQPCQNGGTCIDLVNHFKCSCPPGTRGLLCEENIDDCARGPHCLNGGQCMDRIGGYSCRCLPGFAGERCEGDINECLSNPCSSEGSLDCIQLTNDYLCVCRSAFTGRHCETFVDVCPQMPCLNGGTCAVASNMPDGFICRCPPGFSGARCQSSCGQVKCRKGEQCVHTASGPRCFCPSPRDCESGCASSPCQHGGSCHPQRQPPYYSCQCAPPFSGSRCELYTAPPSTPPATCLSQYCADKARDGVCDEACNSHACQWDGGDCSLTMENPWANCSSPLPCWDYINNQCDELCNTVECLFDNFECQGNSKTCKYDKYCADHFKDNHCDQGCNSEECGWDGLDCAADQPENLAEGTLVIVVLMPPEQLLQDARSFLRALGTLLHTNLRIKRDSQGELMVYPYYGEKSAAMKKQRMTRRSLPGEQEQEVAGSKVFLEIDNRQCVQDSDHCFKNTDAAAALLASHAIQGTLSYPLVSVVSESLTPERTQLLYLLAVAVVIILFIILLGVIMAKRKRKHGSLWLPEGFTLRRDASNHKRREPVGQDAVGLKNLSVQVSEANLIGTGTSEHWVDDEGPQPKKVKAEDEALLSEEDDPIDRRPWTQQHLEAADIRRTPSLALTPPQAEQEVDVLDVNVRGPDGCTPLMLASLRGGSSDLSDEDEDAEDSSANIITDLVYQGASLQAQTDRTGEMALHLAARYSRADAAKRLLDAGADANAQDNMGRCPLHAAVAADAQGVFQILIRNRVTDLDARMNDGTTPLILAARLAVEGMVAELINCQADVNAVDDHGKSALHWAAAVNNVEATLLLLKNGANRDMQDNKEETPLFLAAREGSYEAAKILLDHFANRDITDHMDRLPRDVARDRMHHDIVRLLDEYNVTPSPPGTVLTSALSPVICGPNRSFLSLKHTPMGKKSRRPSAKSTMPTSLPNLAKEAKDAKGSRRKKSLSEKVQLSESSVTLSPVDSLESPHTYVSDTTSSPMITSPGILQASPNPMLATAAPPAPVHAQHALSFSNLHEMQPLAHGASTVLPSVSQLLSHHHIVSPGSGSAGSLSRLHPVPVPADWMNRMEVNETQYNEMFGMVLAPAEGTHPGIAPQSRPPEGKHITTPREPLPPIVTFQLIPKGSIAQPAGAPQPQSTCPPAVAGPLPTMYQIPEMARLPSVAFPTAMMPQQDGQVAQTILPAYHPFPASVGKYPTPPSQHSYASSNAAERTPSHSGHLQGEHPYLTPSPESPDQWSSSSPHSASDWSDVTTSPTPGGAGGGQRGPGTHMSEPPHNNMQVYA
# Sequence of Pro-neuregulin-1, membrane-bound isoform (Homo sapiens) (Q02297 whole entry, looked up, the tested form may be a part, canonical isoform): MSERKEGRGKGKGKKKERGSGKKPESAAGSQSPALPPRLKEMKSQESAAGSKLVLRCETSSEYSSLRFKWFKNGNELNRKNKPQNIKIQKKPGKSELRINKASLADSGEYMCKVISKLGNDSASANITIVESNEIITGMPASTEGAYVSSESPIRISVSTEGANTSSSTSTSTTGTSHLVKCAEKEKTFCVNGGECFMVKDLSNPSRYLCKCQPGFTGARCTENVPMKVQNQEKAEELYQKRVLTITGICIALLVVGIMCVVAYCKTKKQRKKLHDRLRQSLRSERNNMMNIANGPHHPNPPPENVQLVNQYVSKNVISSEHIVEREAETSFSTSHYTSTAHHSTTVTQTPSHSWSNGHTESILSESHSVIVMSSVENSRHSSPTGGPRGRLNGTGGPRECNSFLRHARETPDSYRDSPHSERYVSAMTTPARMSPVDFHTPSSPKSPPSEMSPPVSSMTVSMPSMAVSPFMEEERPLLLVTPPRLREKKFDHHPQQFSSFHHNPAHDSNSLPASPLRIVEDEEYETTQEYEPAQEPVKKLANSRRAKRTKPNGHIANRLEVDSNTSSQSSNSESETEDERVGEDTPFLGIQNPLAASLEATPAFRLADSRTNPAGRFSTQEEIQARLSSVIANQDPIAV
# Sequence of Torsin-1A-interacting protein 2 (Homo sapiens) (Q8NFQ8 whole entry, looked up): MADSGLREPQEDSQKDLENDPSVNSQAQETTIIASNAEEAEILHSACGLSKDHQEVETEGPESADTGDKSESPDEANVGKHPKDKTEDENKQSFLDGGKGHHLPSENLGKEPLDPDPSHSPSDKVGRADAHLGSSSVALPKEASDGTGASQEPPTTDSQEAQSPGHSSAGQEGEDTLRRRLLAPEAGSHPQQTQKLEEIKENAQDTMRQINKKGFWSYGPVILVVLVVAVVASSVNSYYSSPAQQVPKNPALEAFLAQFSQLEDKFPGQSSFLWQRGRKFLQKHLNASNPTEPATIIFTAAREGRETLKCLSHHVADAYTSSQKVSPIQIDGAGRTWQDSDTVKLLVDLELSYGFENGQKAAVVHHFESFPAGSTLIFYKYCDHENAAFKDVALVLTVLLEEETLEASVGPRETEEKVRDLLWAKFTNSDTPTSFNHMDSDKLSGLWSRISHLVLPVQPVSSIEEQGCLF
compound,measurement,setting,value
C=CCC(OC(C)=O)[C@@H]1[C@@H](N(Cc2ccc(-c3ccccc3)cc2)C(=O)Cc2ccc(F)cc2)c2cc(OCCCO)ccc2N1C(=O)Cc1ccc(OC)cc1 (stereo not given in full),composite z-score,[1],-0.134
same,composite z-score,[2],0.132
same,composite z-score,[3],-0.172
same,composite z-score,[4],0.295
same,composite z-score,[5],-0.437
same,composite z-score,[6],0.0936
same,composite z-score,[7],-0.438
same,z-score,[8],-0.528 (inactive)
same,composite z-score,[9],0.121
same,composite z-score,[10],-0.175
same,composite z-score,[11],-0.712
same,z-score,[12],0.111 (inactive)
same,z-score,[13],0.278 (inactive)
same,z-score,[14],-0.0946 (inactive)
same,composite z-score,[15],0.311
same,z-score,[16],0.245 (inactive)
same,composite z-score,[17],0.0731
same,composite z-score,[18],-0.128
same,composite z-score,[19],-0.241
same,composite z-score,[20],-0.204
COc1ccc(NC(=O)O[C@H]2[C@H](OC(=O)Nc3ccccc3)[C@H](OC(=O)Nc3ccccc3)[C@@H](OC)O[C@@H]2CO)cc1,composite z-score,[1],0.474
same,composite z-score,[2],1
same,composite z-score,[3],0.338
same,composite z-score,[4],1.19
same,composite z-score,[5],1.15
same,composite z-score,[6],1.61
same,composite z-score,[7],1.25
same,z-score,[8],-0.742 (inactive)
same,composite z-score,[9],0.803
same,composite z-score,[10],0.281
same,composite z-score,[11],1.55
same,z-score,[12],0.855 (inactive)
same,z-score,[13],0.887 (inactive)
same,z-score,[14],3.25 (inactive)
same,composite z-score,[15],2.66
same,z-score,[16],-0.873 (inactive)
same,composite z-score,[17],0.31
same,composite z-score,[18],0.691
same,composite z-score,[19],0.989
same,composite z-score,[20],0.644
C[N+](C)(C)CCCC[C@@H]1NC(=O)[C@H]2C[C@@H](C(=O)NCCCCCCN)[C@@H](c3ccc(O)cc3)N2C1=O,composite z-score,[1],0.239
same,composite z-score,[2],0.713
same,composite z-score,[3],0.0797
same,composite z-score,[4],0.575
same,composite z-score,[5],1.27
same,composite z-score,[6],1.99
same,composite z-score,[7],1.09
same,z-score,[8],-0.194 (inactive)
same,composite z-score,[9],0.901
same,composite z-score,[10],0.373
same,composite z-score,[11],1.26
same,z-score,[12],0.731 (inactive)
same,z-score,[13],-1.51 (inactive)
same,z-score,[14],1.13 (inactive)
same,composite z-score,[15],1.57
same,z-score,[16],0.766 (inactive)
same,composite z-score,[17],0.265
same,composite z-score,[18],-0.232
same,composite z-score,[19],0.64
same,composite z-score,[20],0.155
CCOC(=O)C[C@H]1[C@H](OC(=O)Cc2ccc3c(c2)OCO3)[C@@H](NC(=O)Cc2ccc(OC)cc2)c2cc(OCCCO)ccc2N1C(=O)c1ccc2ccccc2n1,composite z-score,[1],-0.362
same,composite z-score,[2],0.401
same,composite z-score,[3],-0.104
same,composite z-score,[4],0.466
same,composite z-score,[5],0.255
same,composite z-score,[6],0.371
same,composite z-score,[7],0.752
same,z-score,[8],-3.56 (inactive)
same,composite z-score,[9],0.103
same,composite z-score,[10],-0.274
same,composite z-score,[11],0.317
same,z-score,[12],-2.05 (inactive)
same,z-score,[13],-1.34 (inactive)
same,z-score,[14],0.758 (inactive)
same,composite z-score,[15],0.708
same,z-score,[16],2.08 (inactive)
same,composite z-score,[17],-0.137
same,composite z-score,[18],0.14
same,composite z-score,[19],0.32
same,composite z-score,[20],-0.146
CC(=O)c1ccc(C(O)C2C=CC3C(=O)N(c4ccccc4)C(=O)C3N2Nc2ccc(C#N)cc2)cc1 (stereo not given),composite z-score,[1],0.0415
same,composite z-score,[2],0.233
same,composite z-score,[3],-0.122
same,composite z-score,[4],-0.0474
same,composite z-score,[5],0.833
same,composite z-score,[6],1.5
same,composite z-score,[7],0.609
same,z-score,[8],-0.0141 (inactive)
same,composite z-score,[9],0.766
same,composite z-score,[10],-0.0645
same,composite z-score,[11],0.155
same,z-score,[12],-0.623 (inactive)
same,z-score,[13],1.04 (inactive)
same,z-score,[14],2.05 (inactive)
same,composite z-score,[15],3.76
same,z-score,[16],-0.963 (inactive)
same,composite z-score,[17],-0.103
same,composite z-score,[18],-0.442
same,composite z-score,[19],0.352
same,composite z-score,[20],0.0753
